The whole screen tested about 5,500 compounds, of which about 2,000 (36%) were called active. Not shown: some 18% with an inconclusive outcome. Cut-off read from the data, not from the text of the source: active = normalized growth mostly below about 0.91 (no sharp cut-off); inconclusive = no clear call, values can overlap the other calls; inactive = mostly above about 0.92. The list shows a part of the results.
Assay: chemical genetic growth profiling, strain panel (AID 1159580);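 note: tested at 20 µM; growth read once vehicle control cultures reached saturation at 30 °C; 1 = growth at the plate median or of vehicle wells; lower values mean less growth of the strain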
Details: growth OD

Measured: normalized growth

CC(C)=CCC[C@](C)(O)C1CC=C(C)CC1 (some centres not stated)
inactive: S. cerevisiae deletion strains, locus YJR043C, strain POL32, stronger effect = lower value 1.01 | S. cerevisiae deletion strains, locus YJR066W, strain TOR1, stronger effect = lower value 0.953 | S. cerevisiae deletion strains, locus YKL009W, strain mrt4, stronger effect = lower value 0.962 | S. cerevisiae deletion strains, locus YKL068W, stronger effect = lower value 1.01 | S. cerevisiae deletion strains, locus YKL085W, strain MDH1 (second series), stronger effect = lower value 0.991 | S. cerevisiae deletion strains, locus YKL085W, strain MDH1, stronger effect = lower value 0.991 | S. cerevisiae deletion strains, locus YKL160W, strain elf1, stronger effect = lower value 1 | S. cerevisiae deletion strains, locus YKR001C, strain vps1, stronger effect = lower value 0.902 | S. cerevisiae deletion strains, locus YKR026C, strain gcn3, stronger effect = lower value 0.976 | S. cerevisiae deletion strains, locus YKR091W, strain srl3, stronger effect = lower value 0.98 | S. cerevisiae deletion strains, locus YLL001W, strain dnm1, stronger effect = lower value 0.992 | S. cerevisiae deletion strains, locus YLL026W, stronger effect = lower value 0.992 | S. cerevisiae deletion strains, locus YLL041C, strain sdh2, stronger effect = lower value 0.997 | S. cerevisiae deletion strains, locus YLR027C, strain aat2, stronger effect = lower value 0.969 | S. cerevisiae deletion strains, locus YLR039C, strain RIC1, stronger effect = lower value 0.964 | S. cerevisiae deletion strains, locus YLR058C, strain SHM2, stronger effect = lower value 1.03 | S. cerevisiae deletion strains, locus YLR102C, strain apc9, stronger effect = lower value 0.986 | S. cerevisiae deletion strains, locus YLR113W, strain HOG1, stronger effect = lower value 1.02 | S. cerevisiae deletion strains, locus YLR221C, strain rsa3, stronger effect = lower value 0.982 | S. cerevisiae deletion strains, locus YLR258W, strain gsy2, stronger effect = lower value 0.978 | S. cerevisiae deletion strains, locus YLR262C, strain YPT6 (second series), stronger effect = lower value 0.998 | S. cerevisiae deletion strains, locus YLR262C, strain YPT6, stronger effect = lower value 0.966 | S. cerevisiae deletion strains, locus YLR268W, strain sec22, stronger effect = lower value 0.991 | S. cerevisiae deletion strains, locus YLR320W, strain mms22, stronger effect = lower value 0.984 | S. cerevisiae deletion strains, locus YLR330W, strain CHS5, stronger effect = lower value 1.02 | S. cerevisiae deletion strains, locus YLR342W, strain FKS1 (second series), stronger effect = lower value 0.995 | S. cerevisiae deletion strains, locus YLR342W, strain FKS1, stronger effect = lower value 0.98 | S. cerevisiae deletion strains, locus YLR357W, strain rsc2, stronger effect = lower value 0.944 | S. cerevisiae deletion strains, locus YLR370C, strain arc18, stronger effect = lower value 0.96 | S. cerevisiae deletion strains, locus YLR371W, strain rom2, stronger effect = lower value 1 | S. cerevisiae deletion strains, locus YLR384C, strain iki3, stronger effect = lower value 0.971 | S. cerevisiae deletion strains, locus YLR418C, strain cdc73, stronger effect = lower value 0.982 | S. cerevisiae deletion strains, locus YML016C, strain PPZ1, stronger effect = lower value 1.01 | S. cerevisiae deletion strains, locus YML032C, strain rad52, stronger effect = lower value 0.992 | S. cerevisiae deletion strains, locus YML120C, strain ndi1, stronger effect = lower value 0.988 | S. cerevisiae deletion strains, locus YML124C, strain tub3, stronger effect = lower value 1 | S. cerevisiae deletion strains, locus YMR058W, strain fet3, stronger effect = lower value 0.97 | S. cerevisiae deletion strains, locus YMR078C, strain ctf18, stronger effect = lower value 0.976 | S. cerevisiae deletion strains, locus YMR125W, strain sto1, stronger effect = lower value 0.967 | S. cerevisiae deletion strains, locus YMR129W, stronger effect = lower value 0.992 | S. cerevisiae deletion strains, locus YMR205C, strain PFK2, stronger effect = lower value 0.983 | S. cerevisiae deletion strains, locus YMR223W, strain ubp8, stronger effect = lower value 0.991 | S. cerevisiae deletion strains, locus YMR231W, strain pep5, stronger effect = lower value 0.965 | S. cerevisiae deletion strains, locus YMR307W, strain GAS1, stronger effect = lower value 1.13 | S. cerevisiae deletion strains, locus YNL067W, strain RPL9B, stronger effect = lower value 1.01 | S. cerevisiae deletion strains, locus YNL071W, strain lat1, stronger effect = lower value 0.98 | S. cerevisiae deletion strains, locus YNL153C, strain GIM3, stronger effect = lower value 1.01 | S. cerevisiae deletion strains, locus YNL183C, strain NPR1, stronger effect = lower value 0.954 | S. cerevisiae deletion strains, locus YNL209W, strain ssb2, stronger effect = lower value 0.98 | S. cerevisiae deletion strains, locus YNL233W, strain BNI4, stronger effect = lower value 1.04 | S. cerevisiae deletion strains, locus YNL248C, strain rpa49, stronger effect = lower value 0.978 | S. cerevisiae deletion strains, locus YNL250W, strain rad50, stronger effect = lower value 1 | S. cerevisiae deletion strains, locus YNL271C, strain bni1, stronger effect = lower value 0.988 | S. cerevisiae deletion strains, locus YNL298W, strain CLA4, stronger effect = lower value 1.01 | S. cerevisiae deletion strains, locus YNL307C, strain MCK1, stronger effect = lower value 0.983 | S. cerevisiae deletion strains, locus YNL322C, strain KRE1 (second series), stronger effect = lower value 0.982 | S. cerevisiae deletion strains, locus YNR049C, strain mso1, stronger effect = lower value 0.979 | S. cerevisiae deletion strains, locus YNR052C, strain pop2, stronger effect = lower value 0.994 | S. cerevisiae deletion strains, locus YOL012C, strain htz1 1.39 | S. cerevisiae deletion strains, locus YOL147C, strain pex11, stronger effect = lower value 0.981 | S. cerevisiae deletion strains, locus YOR001W, strain rrp6, stronger effect = lower value 0.975 | S. cerevisiae deletion strains, locus YOR061W, strain CKA2, stronger effect = lower value 1.03 | S. cerevisiae deletion strains, locus YOR069W, strain VPS5, stronger effect = lower value 1.02 | S. cerevisiae deletion strains, locus YOR070C, strain gyp1, stronger effect = lower value 1.02 | S. cerevisiae deletion strains, locus YOR080W, strain dia2, stronger effect = lower value 0.979 | S. cerevisiae deletion strains, locus YOR083W, strain WHI5, stronger effect = lower value 0.987 | S. cerevisiae deletion strains, locus YOR106W, strain vam3, stronger effect = lower value 0.947 | S. cerevisiae deletion strains, locus YOR136W, strain idh2, stronger effect = lower value 0.992 | S. cerevisiae deletion strains, locus YOR144C, strain elg1, stronger effect = lower value 0.989 | S. cerevisiae deletion strains, locus YOR184W, strain ser1, stronger effect = lower value 0.994 | S. cerevisiae deletion strains, locus YOR231W, strain MKK1, stronger effect = lower value 0.993 | S. cerevisiae deletion strains, locus YOR265W, strain rbl2, stronger effect = lower value 0.98 | S. cerevisiae deletion strains, locus YOR270C, strain vph1, stronger effect = lower value 0.932 | S. cerevisiae deletion strains, locus YOR290C, strain snf2, stronger effect = lower value 0.969 | S. cerevisiae deletion strains, locus YOR316C, strain cot1, stronger effect = lower value 0.986 | S. cerevisiae deletion strains, locus YPL051W, strain arl3, stronger effect = lower value 0.981 | S. cerevisiae deletion strains, locus YPL055C, strain LGE1, stronger effect = lower value 1.04 | S. cerevisiae deletion strains, locus YPL078C, strain atp4, stronger effect = lower value 0.988 | S. cerevisiae deletion strains, locus YPL106C, strain sse1, stronger effect = lower value 0.981 | S. cerevisiae deletion strains, locus YPL240C, strain hsp82, stronger effect = lower value 0.977 | S. cerevisiae deletion strains, locus YPL256C, strain CLN2, stronger effect = lower value 0.99 | S. cerevisiae deletion strains, locus YPR119W, strain clb2, stronger effect = lower value 1.01 | S. cerevisiae deletion strains, locus YPR141C, strain kar3, stronger effect = lower value 1 | S. cerevisiae deletion strains, locus YPR163C, strain tif3, stronger effect = lower value 0.973 | S. cerevisiae deletion strains, locus YPR167C, strain met16, stronger effect = lower value 1.02 | S. cerevisiae deletion strains, strain wtn01, stronger effect = lower value 0.974 | S. cerevisiae strains, strain wild type, stronger effect = lower value 1.02

Reference: PubChem BioAssay AID1159580 (chemical genetic matrix, 2015)
